PubChem BioAssay (NCATS)
Results filed as inconclusive are left out. Unless noted, calls follow the shape of the dose curve; as a rule, active = well fitted curve in either direction with a large enough effect (not every such curve was filed as active); inconclusive = small, poorly fitted or top-dose-only effect, or another doubt; inactive = flat fitted curve, though single readings scatter.

Assays:
[1] = AP1 Signaling Pathway (AID 357); settings: ME-180 AP-1-bla reporter, EGF-induced, beta-lactamase ratio, 5 h; at 17.2 µM (top of the series) unless noted;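 also: ME-180 reporter cells stimulated with EGF at its EC50 level; % is scaled to controls: 0 for no effect and ±100 for the full control effect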
Method in brief: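 First, ME-180 AP-1-bla cells were cultured overnight at 37 °C in low-serum Opti-MEM. Next, titrated compounds with EC50 EGF were incubated 5 hours. Finally, CCF4 was added for 2.5 hours and the 460/530 nm ratio recorded.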

[2] = NFAT Signaling Pathway (AID 444); settings: Jurkat NFAT-bla M1, carbachol, beta-lactamase ratio, 5 h; at 17.2 µM (top of the series) unless noted;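 also: carbachol stimulus at about its EC50 of 1 µM final; % is scaled to controls: 0 for no effect and ±100 for the full control effect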
Method in brief: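 Read-out: CCF4 FRET ratio (460 nm/530 nm) after 1 h RT dye loading, used for %activity and AC50 from titration series. Cells: Jurkat NFAT-β-lactamase/M1 line, treated with compound plus 1 uM carbachol for 5 h, 37 °C.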

[3] = Stat Signaling Pathway (AID 446); settings: ME-180 (cervical carcinoma) SIE beta-lactamase reporter, IL-6 stimulated, 5 h; at 17.2 µM (top of the series) unless noted;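 also: ME-180 cervical cancer cells given 40 pM IL-6 alongside compound; SIE-controlled beta-lactamase reporter measured as 460/530 nm FRET emission ratio; % is scaled to controls: 0 for no effect and ±100 for the full control effect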
Method in brief: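 FRET read-out (405 nm excitation, 460/530 nm emission) of a beta-lactamase reporter under a STAT-inducible element in ME-180 cervical carcinoma cells. Cells with compound receive 40 pM IL-6 for 5 h. Values are normalised to AC90 stimulation and AC90 JAK-inhibitor controls.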

[4] = target: Glucocorticoid receptor (Homo sapiens) (UniProt P04150); experiment: GR-GFP Redistribution (AID 450;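 active = compounds whose dose series gives a full or clear partial fitted curve of increased nuclear translocation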; also: potency is read from the fitted curve at half-maximal effect)
Sequence of Glucocorticoid receptor (Homo sapiens) (P04150 whole entry, looked up): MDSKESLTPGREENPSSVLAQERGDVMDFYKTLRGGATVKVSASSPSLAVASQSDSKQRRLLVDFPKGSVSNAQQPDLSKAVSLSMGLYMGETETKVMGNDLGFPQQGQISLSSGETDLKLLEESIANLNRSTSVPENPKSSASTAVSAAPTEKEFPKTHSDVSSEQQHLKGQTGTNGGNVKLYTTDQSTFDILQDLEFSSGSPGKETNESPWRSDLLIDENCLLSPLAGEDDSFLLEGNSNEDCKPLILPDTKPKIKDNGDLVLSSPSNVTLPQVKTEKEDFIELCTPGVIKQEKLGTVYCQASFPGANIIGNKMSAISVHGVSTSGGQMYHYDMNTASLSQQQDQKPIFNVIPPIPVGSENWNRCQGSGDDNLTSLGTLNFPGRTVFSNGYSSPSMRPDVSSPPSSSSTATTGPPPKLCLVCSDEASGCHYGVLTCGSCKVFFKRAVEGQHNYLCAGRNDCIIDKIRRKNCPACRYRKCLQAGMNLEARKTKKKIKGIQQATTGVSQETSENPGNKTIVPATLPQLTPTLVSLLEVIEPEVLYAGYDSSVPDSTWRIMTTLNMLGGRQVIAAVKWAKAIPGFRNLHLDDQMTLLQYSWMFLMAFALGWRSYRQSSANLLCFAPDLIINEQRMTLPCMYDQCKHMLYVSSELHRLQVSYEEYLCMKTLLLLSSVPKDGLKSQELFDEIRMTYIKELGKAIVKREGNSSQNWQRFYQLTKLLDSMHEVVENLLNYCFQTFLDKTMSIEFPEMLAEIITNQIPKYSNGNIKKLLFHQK

C=CCN=C(C)C1=C(O)CCC1=O
inactive: activity change, negative = inhibition [1] 23.8% | activity change, negative = inhibition [2] -7.26% | activity, negative = inhibition [3] 20.3% | Potency [4] > 20.6 µM

O=C(NCc1ccccn1)c1ccc(=O)oc1
inactive: activity change, negative = inhibition [1] 5.8% | activity change, negative = inhibition [2] -2.94% | activity, negative = inhibition [3] 8.81% | Potency [4] > 20.6 µM

c1ccc(-c2nnc(OCCN3CCOCC3)c3ccccc23)cc1
inactive: activity change, negative = inhibition [1] -8.82% | activity change, negative = inhibition [2] 5.5% | activity, negative = inhibition [3] 5.26% | Potency [4] > 20.6 µM

COc1ccccc1C1CC(c2ccc(Cl)cc2)Nc2nc(N)nn21 (centres undefined)
inactive: activity change, negative = inhibition [1] 6.6% | activity change, negative = inhibition [2] 22.1% | activity, negative = inhibition [3] -2.9% | Potency [4] > 20.6 µM

COC(=O)c1c(C)noc1-c1cc(C)on1
inactive: activity change, negative = inhibition [1] 10.7% | activity change, negative = inhibition [2] 10.8% | activity, negative = inhibition [3] 8.94% | Potency [4] > 20.6 µM

CSc1nc(O)c(Cc2ccccc2)c(=O)[nH]1
inactive: activity change, negative = inhibition [1] -12.8% | activity change, negative = inhibition [2] 14.1% | activity, negative = inhibition [3] 0.301% | Potency [4] > 20.6 µM

CCOc1cccc(-c2nn3c(-c4ccco4)nnc3s2)c1
inactive: activity change, negative = inhibition [1] -15.5% | activity change, negative = inhibition [2] -4.59% | activity, negative = inhibition [3] -0.495% | Potency [4] > 20.6 µM

CC1(C(=O)CSc2nc3ccccc3[nH]2)CCC(=O)O1 (centres undefined)
inactive: activity change, negative = inhibition [1] 4.25% | activity change, negative = inhibition [2] 3.87% | activity, negative = inhibition [3] -2.98% | Potency [4] > 20.6 µM

CCCCCC(=O)N1CC2(C)CN(C(=O)CCCCC)CC(C)(C1)C2=O
inactive: activity change, negative = inhibition [1] 4.08% | activity change, negative = inhibition [2] -13.6% | activity, negative = inhibition [3] 5.3% | Potency [4] > 20.6 µM

COC(=O)c1cc(Br)c(=O)n(-c2cc(C)on2)c1
inactive: activity change, negative = inhibition [1] 8.72% | activity change, negative = inhibition [2] 12.9% | activity, negative = inhibition [3] 7.11% | Potency [4] > 20.6 µM

COC(=O)C(NC(=O)c1ccco1)(Nc1nc(C)cs1)C(F)(F)F (centres undefined)
inactive: activity change, negative = inhibition [1] -3.01% | activity change, negative = inhibition [2] 4.32% | activity, negative = inhibition [3] -2.51% | Potency [4] > 20.6 µM

CCN(CC)CCNC(=O)c1c(C)oc2cc(Br)c(OC)cc12
inactive: activity change, negative = inhibition [1] 29.7% | activity change, negative = inhibition [2] -19.9% | activity, negative = inhibition [3] -1.1% | Potency [4] > 20.6 µM

c1cc2c(cc1C1=Nn3c(nnc3C3CCCCC3)SC1)OCO2
inactive: activity change, negative = inhibition [1] -22.3% | activity change, negative = inhibition [2] 14.4% | activity, negative = inhibition [3] -7.03% | Potency [4] > 20.6 µM

CS(=O)(=O)c1ccc2nc(NC(NC(=O)c3ccco3)(C(F)(F)F)C(F)(F)F)sc2c1
inactive: activity change, negative = inhibition [1] -11.7% | activity change, negative = inhibition [2] 21.2% | activity, negative = inhibition [3] -18.9% | Potency [4] > 20.6 µM

CC(=O)N(Cc1ccccc1)c1ccc(C(=O)O)cc1
inactive: activity change, negative = inhibition [1] 1.39% | activity change, negative = inhibition [2] -12.1% | activity, negative = inhibition [3] 13.1% | Potency [4] > 20.6 µM

C=CCc1cccc(/C=N/n2cnnc2)c1O
inactive: activity change, negative = inhibition [1] -1.43% | activity change, negative = inhibition [2] -2.18% | activity, negative = inhibition [3] 7.8% | Potency [4] > 20.6 µM

CCOC(=O)C1=C(N)N2C(=O)CSC2=C(C(=O)OC)C1
inactive: activity change, negative = inhibition [1] -12.4% | activity change, negative = inhibition [2] 12.5% | activity, negative = inhibition [3] -25.6% | Potency [4] > 20.6 µM

COc1ccc(Oc2nc3c(c(=O)n(C)c(=O)n3C)n2Cc2cccc(OC)c2)cc1
inactive: activity change, negative = inhibition [1] -6% | activity change, negative = inhibition [2] -3.53% | activity, negative = inhibition [3] -2.94% | Potency [4] > 20.6 µM

COC(=O)c1n[nH]c2ccccc12
inactive: activity change, negative = inhibition [1] 9.29% | activity change, negative = inhibition [2] 15.6% | activity, negative = inhibition [3] -6.08% | Potency [4] > 20.6 µM

Cc1cc(SCCC(=O)O)nc2ccccc12
inactive: activity change, negative = inhibition [1] 0.423% | activity change, negative = inhibition [2] -5.26% | activity, negative = inhibition [3] 6.44% | Potency [4] > 20.6 µM

CCOC(=O)c1[nH]c2ccc(C)cc2c1N=CN(CC)CC
inactive: activity change, negative = inhibition [1] 7.82% | activity change, negative = inhibition [2] -21.2% | activity, negative = inhibition [3] 10.4% | Potency [4] > 20.6 µM

Cc1cn2c(-c3ccncc3)nnc2s1
inactive: activity change, negative = inhibition [1] -4.06% | activity change, negative = inhibition [2] 1.86% | activity, negative = inhibition [3] -2.66% | Potency [4] > 20.6 µM

COc1cccc(C2C(C#N)=C(N)Oc3cc(C)[nH]c(=O)c32)c1OC (centres undefined)
inactive: activity change, negative = inhibition [1] -18.5% | activity change, negative = inhibition [2] 0.0621% | activity, negative = inhibition [3] -3.84% | Potency [4] > 20.6 µM

CCCOc1ccc(N2C(=O)CC(N(Cc3ccc(S(N)(=O)=O)cc3)C(=O)CC)C2=O)cc1 (centres undefined)
inactive: activity change, negative = inhibition [1] -6.51% | activity change, negative = inhibition [2] 20.1% | activity, negative = inhibition [3] 11.7% | Potency [4] > 20.6 µM

O=C(O)c1ccc(COc2c(F)c(F)c(F)c(F)c2F)o1
inactive: activity change, negative = inhibition [1] 4.64% | activity change, negative = inhibition [2] -0.748% | activity, negative = inhibition [3] -10.8% | Potency [4] > 20.6 µM

COc1ccccc1Nc1ncnc2c1cnn2-c1cccc(C)c1
inactive: activity change, negative = inhibition [1] -28.5% | activity change, negative = inhibition [2] -14.7% | activity, negative = inhibition [3] -6.58% | Potency [4] > 20.6 µM
